CHT PAM: allosterically activates the human high affinity choline transporter | Q9GZV3 | CHT-expressing cells, membrane potential dye, choline EC20; stronger effect = higher value; LV-AA mutant CHT in HEK293 cells | B-score at 10 µM | hit rate 0.49% among 310,000;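 active = initial fluorescence not abnormally high and integrated response B-score, plate-corrected, over 3 SD above library mean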
CHT block: inhibitors of human choline transporter CHT; Q9GZV3; CHT-expressing cells, membrane potential dye, choline response; stronger effect = lower value; B-score at 10 µM; hit rate 0.86% among 310,000; AID 488975;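 active = B-score over 3 SD under the library average, and starting fluorescence ratio not unusually high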;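 also: choline stimulus applied at its EC90 after an EC20 pre-addition; B-score computed on integrated fluorescence ratio after choline addition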
IDE cell activ: IDE (human) activation, cell-based; P14735; HEK cells, FAbeta-B cleavage, fluorescence polarization; 0% vehicle, 100% cell-free pure enzyme wells; activation, % at 5.96 µM; hit rate 0.073% among 340,000; AID 493087;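 active = activation above the mean of all tested compounds plus 3 SD, set per screening campaign, cut at about 17% in these data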
TMEM16A inh: mouse TMEM16A channel inhibition, primary screen. normalized B-score (activity score, 25-100; higher = stronger inhibition) at 10 µM. HEK293 TMEM16A/YFP iodide influx fluorescence, ionomycin. Q8BHY3. hit rate 1.2% among 310,000;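 active = ratio plate-corrected score three or more library SD toward inhibition, starting fluorescence score within five deviations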;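 also: score derived from kinetic fluorescence span divided by baseline fluorescence per well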
IDE cell inh: inhibitors of human insulin-degrading enzyme in cells. P14735. HEK cells, FAbetaB cleavage, fluorescence polarization. inhibition, % at 5.59 µM. hit rate 0.41% among 320,000;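 active = percent inhibition above the average of all tested compounds plus 3 SD, set per screening campaign, cut at about 16% in these data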;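 also: IDE supplied by intact live HEK cells; FP after avidin binding of uncleaved biotin substrate so inhibition keeps polarization high; 0% = DMSO wells and 100% = 60 µM reference IDE inhibitor Ii1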
ANO1 activ: mouse TMEM16A channel activation, primary screen | Q8BHY3 | B-score at 10 µM | hit rate 0.3% among 340,000 | AID 623877 | HEK293 TMEM16A/YFP-H148Q/I152L, iodide quench fluorescence; stronger effect = lower value;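 active = fluorescence-ratio B-score plate-corrected deviation score at least 3 library SD below zero, with starting fluorescence score within 5 deviations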;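 also: channel opened by trigger with iodide after compound preincubation; score built on the fluorescence ratio of max minus min over baseline; more negative score means more quench and so TMEM16A activation or potentiation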
IDE inh confirm: cellular human IDE inhibition, confirmation; AID 435028; inhibition, % at 5.59 µM; HEK cells, FAbetaB cleavage, fluorescence polarization; shares compounds with IDE cell inh; hit rate 51% among 1,200;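 active = mean inhibition across triplicate wells above the cutoff set by the earlier primary insulin-degrading enzyme screen, cut at about 16% in these data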;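 also: 0% = DMSO wells and 100% = 60 µM reference IDE inhibitor Ii1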
HEK293 tox: HEK cell cytotoxicity, counter-screen for IDE inhibitors; shares compounds with IDE cell inh; HEK293 cytotoxicity, ATP luminescence; inhibition, % at 5.59 µM; hit rate 28% among 1,200; AID 449730; in the data active = inhibition above about 22%;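 also: 0% = vehicle wells and 100% = reference cytotoxic drug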
The depositor's hits bear a star; i = inactive; x = no result shown. Sampled rows, rich in hits. Any-hit rate of the full collection: about 2.7%.

SMILES | CHT PAM | CHT block | IDE cell activ | TMEM16A inh | IDE cell inh | ANO1 activ | IDE inh confirm | HEK293 tox
Cc1ccc(CCNC(=O)C2CCN(S(=O)(=O)N3CCOCC3)CC2)cc1 | i | i | 8.3 | i | -2.8 | i | x | x
N#C/C(=C/c1ccc(N2CCOCC2)o1)c1nc2ccccc2[nH]1 | i | i | -157.4 | i | 35.5* | i | 26.0* | 28.5*
COc1cc(NC(=O)[C@H]2CCCN2S(=O)(=O)c2cccc3cccnc23)cc(OC)c1OC | i | i | 3.3 | i | 3.1 | i | x | x
COc1ccc(NC(=O)CN(C)CC(=O)Nc2cccc(F)c2)cc1S(=O)(=O)N1CCCCC1 | x | x | 2.0 | x | x | i | x | x
O=C(COc1ccccc1/C=C1/NC(=O)NC1=O)Nc1ccccc1 | i | i | 0.4 | i | -0.9 | i | x | x
COc1cc(OC)cc(C(=O)Nc2ncn[nH]2)c1 | x | x | 2.4 | x | -6.7 | i | x | x
CC1(C)C[C@@H]2C[C@@](C)(CN2C(=O)c2ccccc2)C1 | i | i | 6.1 | i | -8.8 | i | x | x
O=c1/c(=C\c2ccc(O)cc2)sc2n1C(c1ccccc1)C(c1ccccc1)=NN=2 (configuration not stated) | i | i | -49.0 | i | 19.3* | i | 141.3* | 12.5
CCN(C[C@H]1N[C@@](Cc2ccccc2)(C(=O)OC)[C@H]2C(=O)N(Cc3ccccc3)C(=O)[C@@H]12)C(=O)COc1ccccc1 | x | x | -1.8 | x | 4.1 | x | x | x
COc1ccccc1NC(=O)CSc1nnc(Cc2cc(=O)[nH]c(=O)[nH]2)n1-c1ccccc1 | i | i | -6.7 | i | 18.5* | i | 3.5 | 2.7
CCN(c1ccc(NC(=O)c2cccc(S(=O)(=O)N3CCN(C)CC3)c2)cc1)C(C)C | i | i | -4.6 | i | 8.1 | i | x | x
O=C(CNC(=O)c1ccc(S(=O)(=O)N2CCCC2)cc1)N/N=C/c1ccc(Cl)cc1Cl | i | i | -7.2 | i | 23.5* | i | 5.2 | 7.6
O=C(C1CCC1)N1CCN(c2ccnc3cc(Cl)ccc23)CC1 | i | i | -25.1 | i | 21.3* | i | 17.9* | 14.5
O=C(CCC1N=C2c3ccccc3N=C(SCc3ccccc3Cl)N2C1=O)NCc1ccco1 (configuration not stated) | i | i | -0.3 | i | 21.2* | i | 2.4 | 18.9
CN1CCN(C(=O)c2cc3ccccc3[nH]2)CC1 | i | i | 0.0 | i | 1.9 | i | x | x
Cc1c(C(=O)Nc2nc3ccccc3[nH]2)oc2ccc(Br)cc12 | i | i | 2.7 | i | 7.7 | -4.62* | x | x
O=C(NCC1CCCO1)c1ccc(COc2ccc(Br)cc2)cc1 (configuration not stated) | i | i | -12.6 | i | 21.6* | i | 4.6 | 23.8*
O=C(CN1C(=O)NC2(CCCCCCC2)C1=O)NCc1ccccc1 | x | x | 2.2 | x | 0.7 | i | x | x
O=C(CSC1=Nc2ccccc2C2CC=NN12)Nc1ccc2c(c1)OCO2 (configuration not stated) | x | x | 3.1 | x | x | i | x | x
Cc1ccc(NC(=O)CN(C)C(=O)COC(=O)CNS(=O)(=O)c2ccc(F)c(F)c2F)cc1 | i | i | 0.4 | i | 2.6 | i | x | x
COc1ccccc1NC(=O)N1CCN(c2cc(-c3ccccc3)nc3ncnn23)CC1 | i | i | -14.6 | i | 18.6* | i | -0.2 | 22.9*
CS(=O)(=O)NN1C(=O)c2ccccc2NC1c1cccc(O)c1 (configuration not stated) | i | i | -3.7 | i | 6.4 | i | x | x
N#Cc1c2c(c[nH]c1=O)CCN2Cc1ccccc1 | i | i | -25.9 | i | 16.3* | i | 14.6 | 4.1
CC(Sc1nnnn1C1CC1)C(=O)N1c2ccccc2NC(=O)C1(C)C (configuration not stated) | x | x | -3.8 | x | -1.9 | i | x | x
COc1ccc(S(=O)(=O)N2CCCCC2)cc1NS(=O)(=O)c1ccc(CNC(C)=O)cc1 | x | x | -1.1 | x | -4.1 | i | x | x
SMILES | CHT PAM | CHT block | IDE cell activ | TMEM16A inh | IDE cell inh | ANO1 activ | IDE inh confirm | HEK293 tox
CCCCCNCc1ccc(OCc2ccc(Cl)nc2)c(OC)c1 | i | i | 0.2 | i | 3.1 | i | x | x
C#CCOCCOCCOCCNc1nc(N2CCN(C(=O)CCCCCCCCCCNC(=O)[C@H]([C@@H](C)CC)n3cc(CCCCN=C(N)N)nn3)CC2)nc(N2CCN(C(=O)CCCCCCCCCCNC(=O)[C@@H]([C@H](C)O)n3cc(C)nn3)CC2)n1 | i | i | 50.6* | 25* | -1.4 | -24.9* | x | x
CCOC(=O)N1CCN(CCC(=O)Nc2cc(C)ccc2OC)CC1 | i | i | 5.2 | i | 0.8 | i | x | x
Cn1c(SCC(=O)c2ccc3c(c2)Cc2ccccc2-3)nnc1-c1ccccc1 | i | i | -43.5 | i | 28.0* | i | 13.7 | 11.6
CCOC(=O)N1CCN(CC(O)COc2ccc(-c3ccccc3)cc2)CC1 (configuration not stated) | i | i | -16.7 | i | 16.6* | i | 10.2 | 10.7
Cc1ccc(S(=O)(=O)NCC(=O)OC(C)C(=O)NC2CCCCC2C)cc1C (configuration not stated) | x | x | -1.5 | x | x | i | x | x
C#CCOCCOCCOCCNc1nc(N2CCN(C(=O)CCCCCCCCCCNC(=O)[C@H](CCCCN)n3cc(CCO)nn3)CC2)nc(N2CCN(C(=O)CCCCCCCCCCNC(=O)[C@H](CCCCN)n3cc(CCCC(=O)O)nn3)CC2)n1 | i | i | 4.4 | i | 7.3 | i | x | x
COc1cc(/C=C(/C#N)c2nc3ccccc3[nH]2)ccc1OC(=O)c1ccco1 | i | i | -92.8 | i | 67.3* | -4.83* | 142.3* | 7.2
N#CC1=C(N)NC(=S)C(C(N)=O)C1c1ccccc1F (configuration not stated) | i | i | -8.5 | i | 27.4* | i | 11.0 | 5.9
COCCN(C(=O)COC(=O)CNC(=O)c1ccc(C)cc1)c1c(N)n(Cc2ccccc2)c(=O)[nH]c1=O | x | x | -2.4 | x | x | i | x | x
COc1ccc(-c2nnc3ccc(SCC(=O)Nc4cc(C)on4)nn23)cc1OC | i | i | 0.3 | i | 6.2 | i | x | x
Oc1[nH]c(=S)sc1/C=C1\C(c2ccccc2)=Nc2ccccc21 | i | i | -14.1 | i | 17.8* | i | 14.5 | 9.0
CCOC(=O)c1c(C)[nH]c(C(=O)Cn2nnc(-c3ccccc3Cl)n2)c1C | i | i | -18.9 | i | 18.8* | i | 3.6 | 15.2
CCOc1ccc(NC(=O)CSc2nc3c(c(=O)n2C)SC(C)C3)cc1 (configuration not stated) | i | i | -35.1 | i | 16.2* | i | 11.2 | 17.2
N#Cc1cc(C(=O)c2cc(F)ccc2O)cn(-c2nccs2)c1=O | i | i | -42.5 | i | 33.1* | i | 66.6* | 13.4
CCCCn1c(N)c(N(CC)C(=O)C2CCN(C(=O)c3ccccc3C)CC2)c(=O)[nH]c1=O | x | x | 4.1 | x | -0.3 | i | x | x

Screening data from PubChem BioAssay.
